PubChem BioAssay AID488899 (Broad Institute, 2010)
The whole screen tested about 330,000 compounds, of which about 2,800 (0.85%) were called active. Shown is part of a subset that was picked to be rich in actives. Values without a mark were called inactive.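 Rule for the calls: active = mean inhibition across replicates of 60% or more, whatever share of single replicates reaches that level; inconclusive = some that reach 60%, reason not given; inactive = mean inhibition across replicates below 60%.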

Test: MITF transcriptional activity suppression – cell-based, SK-MEL-5, single point, luciferase, primary screen (AID 488899)
Conditions: SK-MEL-5 TRPM1 promoter luciferase, 24 h; at 12.5 µM; stronger effect = higher value
For CCOc1ccc(N/C=C/C(=O)c2ccccc2)cc1, the inhibition was 8.94%. Molecule CCCC/C(C)=N/NC(=O)NC1CCCCC1 has an inhibition of 4.57%. For O=C(O)CCCn1c(=O)c2cccn2c2ccc(F)cc21, the inhibition was 7.45%. CCC1CCCCN1C(=S)Nc1ccc(SC(F)F)cc1 (stereo not given) showed an inhibition of -3.13%. With Cc1cc(C(=O)N/N=C/c2cc([N+](=O)[O-])cc(C)c2O)n[nH]1 the inhibition was 11.2%. c1ccc(-c2ccc(OCCN3CCOCC3)cc2)cc1 showed an inhibition of -61.1%. COCCN1C(=O)C(=O)/C(=C(/O)c2ccc(S(=O)(=O)N3CCOCC3)cc2)C1c1ccc(OC)c(OC)c1 (stereo not given) gave an inhibition of 2.98%. In the case of S=C(NCCCc1ccccc1)Nc1ccc(Br)cc1, the inhibition is reported as -6.26%. For Cc1ccc(NC(=O)CN2CCCCC2)c2c1CC(C)(C)O2, the inhibition was -7.61%. Work on COC(C[C@H](O)CC(=O)COCc1ccccc1)OC yielded an inhibition of -3.12%. In the case of N/C(=N\OC(=O)Nc1ccccc1)c1ccno1, the inhibition is reported as -14%. For COc1cc2c(cc1OC)C(C)N(S(=O)(=O)c1cnc(Cl)c(Cl)c1)CC2 (stereo not given), the inhibition was 76% (active). Molecule CC(=O)Oc1ccc2c(c1)C(=O)c1ccccc1C2=O has an inhibition of -2.87%. With O=C(CN1C(=O)c2ccccc2S1(=O)=O)N1CCc2ccccc21 the inhibition was 74.1% (active). Work on COC(=O)C(C)Oc1ccc2c(c1)O/C(=C\c1cccc(Br)c1)C2=O (stereo not given) yielded an inhibition of -3.21%. With Cc1ccc(S(=O)(=O)N(CC(=O)Nc2cccc([N+](=O)[O-])c2)Cc2ccc(Cl)cc2)cc1 the inhibition was 15.8%. Molecule Cc1ccc(N2C(=O)CC(Nc3cccc4ccccc34)C2=O)cc1 (stereo not given) has an inhibition of 8.42%. Cn1c(=S)sc2ccc3ccccc3c21 gave an inhibition of 0.517%. O=c1oc(/C=C/c2ccccc2)nc2ccccc12 gave an inhibition of -14.4%. In the case of O=C(NCCc1ccc(C(F)(F)F)cc1)c1ccc2c(c1)OCO2, the inhibition is reported as -3.11%. COc1ccc(C2NC(=O)C(=O)/C2=C(\O)c2ccc(Cl)cc2)cc1OC (stereo not given) showed an inhibition of -6.72%. Work on CCN(CC)CCNS(=O)(=O)c1ccc(/C=C/C(=O)O)cc1 yielded an inhibition of 14.7%. O=C(Nc1c[nH]c(=O)[nH]c1=O)OCc1ccccc1 gave an inhibition of 0.994%. Work on COCC(=O)N(C)[C@H]1C[C@H]2c3cc(Oc4ccccc4C)ccc3CCN2C(=O)[C@H]1[C@H](C)O yielded an inhibition of -16.5%. Molecule CCCN(CCC)S(=O)(=O)c1ccc(C(=O)NNC(=O)c2cc(OC)c(OC)c(OC)c2)cc1 has an inhibition of 4.09%. CC(C)(C)n1nc2c(c1NC(=O)c1ccc(S(=O)(=O)N3CCCC3)cc1)CS(=O)C2 (stereo not given) showed an inhibition of -11.4%. For CCC(=C/c1sc2ccc3ccccc3c2[n+]1C)/C=C1\Sc2ccc3ccccc3c2N1C, the inhibition was 77.8% (active). In the case of O=S1(=O)CCC(NC(=S)SCc2ccccc2Br)C1 (stereo not given), the inhibition is reported as 75.3% (active). In the case of Cc1ccc(-n2c(O)c(C=Nc3ccc(S(=O)(=O)Nc4ncccn4)cc3)c3ccccc3c2=O)cc1C, the inhibition is reported as 7.63%. With Cc1cccc(C=CC(=O)c2ccc(Cl)cc2)c1 the inhibition was -37.5%. Molecule CCN(CC)CCCN=Cc1c(O)n(-c2ccc(C)cc2)c(=O)c2ccccc12 has an inhibition of -6.61%. For O=[N+]([O-])c1cccc(C=NN=Cc2ccccc2O)c1, the inhibition was -42.5%. For N=C1C(c2nc3ccccc3s2)=C(O)CN1NC(=O)c1ccc([N+](=O)[O-])cc1, the inhibition was 14.1%. For O=C(NC(Nc1nc2ccc([N+](=O)[O-])cc2s1)(C(F)(F)F)C(F)(F)F)c1ccccc1, the inhibition was 70.9% (active). With O=C(O[C@@H]1[C@H](Cc2ccccc2)NS(=O)(=O)[C@H]2C[C@@H]3C=C[C@]12O3)c1ccccc1Br the inhibition was -5.01%. NC(=O)C1(N2CCCC2)CCN(Cc2ccccc2)CC1 showed an inhibition of -3.66%. With COc1ccc(OCCNS(=O)(=O)Cc2ccccc2)cc1 the inhibition was 0.0862%. Cc1ccc(S(=O)(=O)N(Cc2cccc([N+](=O)[O-])c2)C(=O)N2CCN(C)CC2)cc1 gave an inhibition of 4.92%. With COc1cccc(CC(=NO)c2cccc(OC)c2)c1 the inhibition was -0.084%. For Cc1cccc(-c2nc3ccc(C(=O)NCCN4CCN(C)CC4)cc3nc2-c2cccc(C)c2)c1, the inhibition was 69.1% (active). In the case of Cc1ccc(CS(=O)(=O)c2ncc(Cl)c(C(=O)Nc3nnc(C)s3)n2)cc1, the inhibition is reported as 85.4% (active). With Clc1ccc2nc(-c3ccccc3)nc(C(Cl)Cl)c2c1 the inhibition was 90.9% (active). For O=C(NNC(=O)C1CCCC1)c1ccc(F)cc1, the inhibition was 3.41%. Work on CCCC(O)(c1ccccc1)C(c1ccccc1)c1ccccn1 (stereo not given) yielded an inhibition of 4.1%. COc1ccccc1OCCNc1cc(N2CCOCC2)ccc1[N+](=O)[O-] showed an inhibition of -28%. N#CC1=C(N)Oc2cc(N)ccc2C1c1ccccc1 (stereo not given) showed an inhibition of 23.5%. For COc1ccc(CNC(=O)CN2C(=O)c3ccccc3S2(=O)=O)cc1, the inhibition was 13.6%. In the case of CCOc1nc(NCCN2CCOCC2)nc(Nc2ccc(C)cc2)n1, the inhibition is reported as -2.25%. For CCN(CC(=O)Nc1ccc(OC)cc1)C(=O)CSCc1ccc(C)cc1, the inhibition was -0.141%. In the case of CCc1ccc(-c2cc(C)no2)cc1S(=O)(=O)NCCc1ccc(S(N)(=O)=O)cc1, the inhibition is reported as -13.2%. With Cn1c2ccccc2c2c(C(=O)N3CCN(c4ccc(F)cc4)CC3)cn(C3CCCC3)c(=O)c21 the inhibition was -8.48%. Work on CCOc1ncccc1C(=O)OCC(=O)c1c[nH]c2ccccc12 yielded an inhibition of 1.75%. Molecule CSc1ncc(Cl)c(C(=O)Nc2cc(C)ccc2C)n1 has an inhibition of 18.6%. For COc1ccc(S(=O)(=O)N2CCCC2CNC(=O)C(=O)NC2CC2)cc1 (stereo not given), the inhibition was -5.39%. In the case of CC1(C)C2CCC1(C)C(OC(=O)c1ccc(O)cc1)C2 (stereo not given), the inhibition is reported as -0.433%. For CN(C)CCNC(=O)c1ccc(Cl)c2cc3ccccc3nc12, the inhibition was 74.8% (active). CCN(CC)S(=O)(=O)c1ccc(Cl)c(NC(=O)c2ccncc2)c1 gave an inhibition of 0.4%. COc1ccc2sc(-c3ccc(N(C)C)cc3)c(C#CCO)c2c1 showed an inhibition of -46.5%. In the case of CN(C)CCNC(=O)Nc1cccc(Cl)c1Cl, the inhibition is reported as 5.71%. Molecule COc1ccc(/C=C/C2=CC(C)(C)NC(=S)N2)c(OC)c1 has an inhibition of 10.5%. In the case of COc1ccc(C(=O)NCC(c2ccco2)N2CCc3ccccc32)cc1OC (stereo not given), the inhibition is reported as 5.95%. O=C(Nc1ccncc1)c1ccc(Cl)c([N+](=O)[O-])c1 showed an inhibition of -0.779%. CC(C)C[C@@H](NC(=O)[C@H]1CCCN1C(=O)Cc1ccccc1)C(N)=O gave an inhibition of 0.4%. For CC(=O)NC(Cc1ccc(F)c(F)c1)C(=O)NC1CCN(C(=O)c2ccc(C)cc2)CC1 (stereo not given), the inhibition was 7.52%. In the case of O=C(C[C@H]1C/C=C\C[C@@H](NC(=O)OCC2c3ccccc3-c3ccccc32)C(=O)O[C@@H](c2ccccc2)CNC1=O)N[C@H](CO)Cc1ccccc1, the inhibition is reported as 86.8% (active). CN(C)/C=C(\C#N)C(=O)c1cccnc1Oc1ccc(F)cc1F gave an inhibition of -3.39%. For Nc1ccccc1SC(C[N+](=O)[O-])c1ccccc1 (stereo not given), the inhibition was 75.5% (active). Molecule O=C1NC(c2ccc(-c3ccccc3[N+](=O)[O-])o2)C(C(=O)c2ccc(Cl)cc2)C(O)(C(F)(F)F)N1 (stereo not given) has an inhibition of 12.2%. Molecule CCOc1cc(N2CCOCC2)c(OCC)cc1NC(=O)COc1cccc(Cl)c1 has an inhibition of 0.482%. For Cc1nnc(NC(=O)c2ccc3nccnc3c2)s1, the inhibition was -45.1%. Molecule COc1ccc(C(=O)Nc2ccccc2C(=O)N2CCN(c3ccccc3)CC2)cc1 has an inhibition of -1.5%. Work on CC1CCN(C(=O)c2cccc(S(=O)(=O)N3CCCc4ccccc43)c2)CC1 yielded an inhibition of 7.39%. COc1ccc(CC(=O)NC2CCSc3ccccc32)cc1OC (stereo not given) showed an inhibition of 3.11%. COc1ccccc1-n1nnnc1SCC(=O)NC(=O)Cc1ccccc1 gave an inhibition of 2.76%. For C=C(C)C(=O)O[C@H]1C/C(C)=C\C(=O)/C=C(\C)[C@H](O)[C@@H]2OC(=O)C(=C)[C@@H]21, the inhibition was 85.9% (active). Molecule O=C(CNCc1ccc(Cl)cc1)Nc1cccc(C(=O)O)c1 has an inhibition of 2.1%. For CS(=O)(=O)c1ccc2nnn(OCC(=O)Nc3cccc(C#N)c3)c2c1, the inhibition was 10.8%. COc1ccccc1NC(=O)CCC(=O)N1CC(C)Oc2ccc(C)cc21 (stereo not given) showed an inhibition of -0.622%. In the case of CC(C)c1cc(N=O)cc(C(C)C)c1O, the inhibition is reported as -4.28%. In the case of CN(C(=O)c1cc2c(=O)n3ccccc3nc2s1)C1CCCCC1, the inhibition is reported as -36.7%. For C=CCn1cc(C(=O)NCc2ccc(Cl)cc2)c(=O)c2cc(S(=O)(=O)N(CC)CC)ccc21, the inhibition was -5.87%. O=[N+]([O-])c1ccccc1/C=C/CN1CCCC(CO)C1 (stereo not given) gave an inhibition of 3.33%. Molecule COc1ccc2sc(-c3ccc(N(C)C)cc3)c(-c3ccc4cc[nH]c4c3)c2c1 has an inhibition of -103%. In the case of COc1ccc2oc(N)nc2c1, the inhibition is reported as 7.49%. Work on COc1ccc(CCNC(=O)c2cnc(Cl)c(Cl)c2)cc1 yielded an inhibition of 1.33%. Molecule CSCCC(NS(=O)(=O)c1ccc(C)cc1)C(=O)N(C)CC(=O)Nc1ccccc1Br (stereo not given) has an inhibition of 11.6%. For O=C(/C=C/Sc1ncn[nH]1)c1ccc(Cl)cc1, the inhibition was 90.5% (active). Cc1oc2c(C)c3oc(=O)c(CC(=O)N[C@@H](CC(C)C)C(=O)N[C@@H](Cc4ccccc4)C(=O)O)c(C)c3cc2c1C gave an inhibition of 9.54%. For COc1cccc2sc(N(CCCN(C)C)C(=O)C(c3ccccc3)c3ccccc3)nc12, the inhibition was 71.9% (active). For COc1ccc(Nc2ncnc3ccc(Br)cc23)c(OC)c1, the inhibition was 67.9% (active).
